Where a name gives a salt, the structure may show the parent alone. ± gives the standard deviation of the averaged measurements.
test system: mESC LDLR-Dup GFP reporter (SpCas9 MH-deletion repair); test: fraction of GFP+ cells relative to DMSO control (fold change); higher = more MH-deletion repair to in-frame LDLR (or more editing); details: 2 µM; 7 days post-transfection

SMILES | fraction of GFP+ cells
O=C(COc1cccc2c(=O)[nH]ccc12)c1ccccc1 | 0.936 ± 0.095
Cn1cc(-c2ccc3c(c2)CCN3C(=O)Cc2cccc(C(F)(F)F)c2)c2c(N)ncnc21 | 0.644 ± 0.25
O=C(O[C@@H]1Cc2c(O)cc(O)cc2O[C@@H]1c1cc(O)c(O)c(O)c1)c1cc(O)c(O)c(O)c1 [(-)-Epigallocatechin Gallate] | 0.828 ± 0.097
COc1cc2c(cc1O)CC[C@@H]1[C@@H]2CC[C@]2(C)[C@@H](O)CC[C@@H]12 [2-Methoxyestradiol (2-MeOE2)] | 0.441 ± 0.088
C[C@H]1CNCCCN1S(=O)(=O)c1cccc2cncc(F)c12 [Ripasudil (K-115) hydrochloride dihydrate] | 1.31 ± 0.45
Nc1nc2[nH]cc(CCc3ccc(C(=O)N[C@@H](CCC(=O)O)C(=O)O)cc3)c2c(=O)[nH]1 [Pemetrexed Disodium Hydrate] | 1.69 ± 0.34
N=C1CCCN1Cc1[nH]c(=O)[nH]c(=O)c1Cl [Tipiracil hydrochloride] | 0.837 ± 0.26
OCc1ccc(-c2ccc(-c3ccc(CO)s3)o2)s1 | 0.657 ± 0.23
CCn1cc(C(=O)O)c(=O)c2cc(F)c(N3CCNCC3)nc21 [Enoxacin] | 1.04 ± 0.096
CC(C)NC(=O)COc1cccc(-c2nc(Nc3ccc4[nH]ncc4c3)c3ccccc3n2)c1 | 1.21 ± 1.4
CC1=C(/C=C/C(C)=C/C=C/C(C)=C/C(=O)O)C(C)(C)CCC1 [Tretinoin] | 0.923 ± 0.026
CC(C)=CCC[C@](C)(O)[C@H]1CC[C@]2(C)[C@@H]1[C@H](O)C[C@@H]1[C@@]3(C)CC[C@H](O)C(C)(C)[C@@H]3[C@@H](O)C[C@]12C [(20S)-Protopanaxatriol] | 1.02 ± 0.14
CCCC(CCC)C(=O)O [Valproic acid sodium salt (Sodium valproate)] | 0.849 ± 0.18
CCOC(=O)NCCCC(=O)NCCc1ccccc1 | 0.748 ± 0.18
Cn1cc(/C=C/C(=O)c2cccc(F)c2)cc1/C=C/C(=O)NO | 0.876 ± 0.1
Cc1nc2c(O)cccc2c(=O)[nH]1 | 0.926 ± 0.11
O=[N+]([O-])c1ccc(Nc2ccccc2-c2ccccc2)c2nonc12 | 0.854 ± 0.23
N=C1NC(=O)/C(=C/c2ccc(O)cc2)S1 [Mirin] | 0.862 ± 0.2
CCN1CCN(Cc2ccc(Nc3ncc(F)c(-c4cc(F)c5nc(C)n(C(C)C)c5c4)n3)nc2)CC1 | 0.684 ± 0.039
Cc1nc(=O)c2cc(CN(C)c3ccc(C(=O)N[C@@H](CCC(=O)O)C(=O)O)s3)ccc2[nH]1 [Raltitrexed] | 2.3 ± 1

SMILES | fraction of GFP+ cells
COc1nc(OCc2cccc(-c3ccccc3)c2C)ccc1CNCCNC(C)=O [bms202 (PD-1/PD-L1 inhibitor 2] | 1.04 ± 0.3
CN1CCN(c2ccc(Nc3ncc4cc(C#N)c(=O)n(C5CCCC5)c4n3)cc2)CC1 | 0.705 ± 0.077
Nc1cc(F)ccc1NC(=O)/C=C/c1cnn(C/C=C/c2ccccc2)c1 | 0.555 ± 0.17
O=c1oc2c(O)c(O)cc3c(=O)oc4c(O)c(O)cc1c4c23 [Ellagic acid] | 0.913 ± 0.11
O=c1cc(N2CCOCC2)oc2c(-c3cccc4c3sc3ccccc34)cccc12 | 0.732 ± 0.4
COc1c(N2C[C@@H]3CCCN[C@@H]3C2)c(F)cc2c(=O)c(C(=O)O)cn(C3CC3)c12 [Moxifloxacin HCl] | 0.624 ± 0.29
O=S(=O)(c1cccc2cnccc12)N1CCCNCC1 [Fasudil (HA-1077) HCl] | 2.2 ± 0.25
CN1CCc2c(c3ccccc3n2Cc2ccc(C(=O)NO)cc2)C1 [Tubastatin A HCl] | 0.623 ± 0.15
Nc1nc(=O)c2nc(CNc3ccc(C(=O)N[C@@H](CCC(=O)O)C(=O)O)cc3)cnc2[nH]1 [Folic acid] | 1.24 ± 0.46
NC(=O)c1ccccc1 [Benzamide] | 1.01 ± 0.07
CC(C)(C)OC(=O)Nc1ccc(-c2cc(C(=O)NCCCCCCC(=O)NO)no2)cc1 | 0.902 ± 0.059
NC(=O)c1cccnc1 [Nicotinamide (Vitamin B3)] | 1.74 ± 0.82
Nc1ccn(C[C@@H](CO)OCP(=O)(O)O)c(=O)n1 [Cidofovir] | 1.02 ± 0.1
O=C(c1ccc(Cl)cc1Cl)n1nnc2ccccc21 | 0.756 ± 0.056
CC1COc2c(N3CCN(C)CC3)c(F)cc3c(=O)c(C(=O)O)cn1c23 (stereo not given) [Ofloxacin] | 1.08 ± 0.19
COc1c(O)cc(O)c2c(=O)cc(-c3ccccc3)oc12 [Wogonin] | 0.728 ± 0.15
Cc1ccc(S(=O)(=O)c2ccc([N+](=O)[O-])o2)cc1 | 1.39 ± 0.46
O=C(O)c1cc(I)ccc1NC(=O)[C@H](Cc1ccccc1)NCc1ccccc1 | 1.89 ± 0.36
O=C(NCC1(c2nc(-c3ccccc3)cs2)CCOCC1)c1cccc(-c2noc(C(F)(F)F)n2)c1 | 0.752 ± 0.12
CCCCCOC(=O)Nc1nc(=O)n([C@@H]2O[C@H](C)[C@@H](O)[C@H]2O)cc1F [Capecitabine] | 0.922 ± 0.39

Reference: the supplement of paper PMC8387472
